VACV mCherry inh – vaccinia inhibition (mCherry reporter); Vaccinia virus mCherry reporter infection, fluorescence; Potency, µM (series often up to 36.5 µM), inactives show at the highest dose activity change, negative = inhibition, most hits filed as inhibitors; actives 0.63% (n = 310,000); calls by dose curve; tested in A549 cells; also: potency is read from the fitted curve at half-maximal effect; nearly all actives have a fitted effect of over 35% in size
FMDV inh – foot and mouth disease virus antiviral activity; FMDV antiviral cell-based qHTS; Potency, µM (doses to about 57.9 µM), without a hit: at the highest dose activity change, negative = inhibition, most hits filed as inhibitors; actives 1.2% (n = 410,000); calls by dose curve; tested in HEK293T cells; also: read-out not given here; potency is read from the fitted curve at half-maximal effect; nearly all actives have a fitted effect of over 45% in size
HCMV antiviral – inhibitors of human cytomegalovirus; HFF cells, HCMV-luciferase reporter, 72 h; hits give low values; activity change, negative = inhibition, % at 57.5 µM; actives 4.5% (n = 410,000); in the data active = activity change below about -60%; inconclusive = no clear call, values can overlap the other calls; inactive = above about -39%
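Screen run at 2 compound doses on HFFs infected with reporter HCMV, MOI 1 PFU/cell. Luciferase activity from cell lysates at 72 h post infection gave inhibition relative to buffer-only and Salinomycin wells.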
HCV inhibitor – blocks hepatitis C virus. Huh7.5.1 HCVcc-Cre infection, luciferase reporter, 44 h. Potency, µM (highest dose often 41.8 µM), for the others: at the highest dose activity change, negative = inhibition, hits mostly inhibitors. actives 3.4% (n = 340,000). AID 651820; active = well fitted inhibition curve with a large enough effect; inconclusive = small, poorly fitted or top-dose-only effect, or another doubt; inactive = no such curve, though single readings can be large or run the other way; also: potency is read from the fitted curve at half-maximal effect
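After 44 h co-culture of compound, cells and HCVcc-Cre (~0.5 moi), substrate is added for 15 min at room temperature and luciferase measured over 15 sec. Cells were seeded at 1,000/well and pre-cultured 4 h.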
VACV Venus inh – inhibitors of vaccinia virus (Venus reporter); Vaccinia virus Venus reporter expression, fluorescence; Potency, µM (top dose mostly 36.5 µM), for inactives: top-dose activity change, negative = inhibition, actives largely listed as inhibitors; actives 0.46% (n = 330,000); AID 720580; calls by dose curve; tested in A549 cells; also: potency is read from the fitted curve at half-maximal effect; nearly all actives have a fitted effect of over 30% in size
Active calls of the source: *; i = inactive; ? = inconclusive; / = no result given; ! = repeats disagree; [ ] = another dose, or the depositor's remark. Compounds with a hit are over-represented: about 7.3% of the library has one in this group of screens. % is scaled to controls: 0 for no effect and ±100 for the full control effect.

SMILES | VACV mCherry inh | FMDV inh | HCMV antiviral | HCV inhibitor | VACV Venus inh
CN(C)CCN(C)Cc1ccccc1Sc1cccc2ccccc12 | 12.6µM* | ? | -75.4* | 11.2µM* | ?
Cn1nnnc1Sc1c(Cl)cccc1[N+](=O)[O-] | -29.3% | 0.7% | -91.4* | 0.6% | -28.8%
NCCCN(Cc1ccccc1)c1ccc(Br)cn1 | i | / | / | / | -6.4%
CC(=O)N1CCCc2cc(S(=O)(=O)N3CCN(c4ccc(F)cc4)CC3)ccc21 | -4.4% | ? | -25.5 | / | -14.5%
COc1ccc(CCn2c(C)cc(C(=O)CSc3nc(N)cc(=O)[nH]3)c2C)cc1 | -12.1% | 17.8µM* | -95.3* | 11.2µM* | ?
COc1cccc(CNC(=O)[C@@H](C)N2C(=O)N3CCc4c([nH]c5ccc(OC)cc45)C3(C)C2=O)c1 (some centres not stated) | -9.6% | ? | -32.1 | 8.91µM* | -8.5%
Cc1cc(NC(=O)CSc2nc(C(C)C)nc3c2c(=O)n(C)c(=O)n3C)no1 | 11.4% | ? | -33.7 | 4.7% | -18.3%
CN(C)c1ccc(CNC(=O)c2cnc3sc(N4CCOCC4)nn3c2=O)cc1 | -5.1% | -5.3% | -32.3 | / | -6.5%
CCCCn1c(SCc2ccccc2C#N)nc2c(sc3ccccc32)c1=O | -13.6% | 13.5% | -8.7 | / | -3.2%
Cc1cc(/C=C2\Cc3ccccc3C2=O)c(C)n1-c1ccccc1 | -14.3% | 12.6µM* | ? | ? | -14.5%
COc1ccc(NC(=O)c2ccc3c(c2)CCN3S(=O)(=O)c2ccc(C)cc2)cc1Cl | -16.0% | 0.0% | -5.5 | / | -8.3%
COc1ccccc1NC(=O)CSc1nnc2c3ccccc3n(C)c2n1 | -8.5% | -10.8% | 7.8 | / | -13.2%
CC1(c2ccccc2)NC(=O)N(CC(=O)NCCC2=CCCCC2)C1=O (configuration not stated) | -15.7% | 8.4% | -69.3* | -4.1% | -4.3%
O=C(Nc1ccccc1)C1=C[C@@H](C2CCCCC2)C[C@@H](OCCCCO)O1 | i | -3.3% | ? | 0.316µM* | -21.6%
COc1ccc(-c2csc(Nc3ccc(C)cn3)n2)cc1OC | / | -9.8% | -20.2 | 12.6µM* | /
Cc1cc(C)n2nc(CNC(=O)c3ccc(Cl)cc3)nc2n1 | -10.3% | -4.5% | 8.9 | / | -5.4%
CC(C)Cn1c(N)c(C(=O)COC(=O)/C=C/c2ccccc2)c(=O)n(C)c1=O | ? | 15.8µM* | -75.9* | 7.08µM* | -20.3%
CCOC(=O)c1ccc(CN(Cc2ccc(F)cc2)S(=O)(=O)c2ccc(F)c(C(=O)Nc3cc(Cl)ccc3OC)c2)cc1 | -9.9% | -25.2% | -38.5 | / | -9.9%
CC1(C)CC(=O)C2=C(C1)NC(Nc1nc3ccccc3o1)=NC2c1cccc(O)c1 (configuration not stated) | -9.0% | / | / | / | ?
Cc1nn(-c2ccccc2)c(C)c1C(=O)OC(C)C(=O)NC1CCCCC1 (configuration not stated) | i | ? | -35.9 | 12.6µM* | -13.7%
Cc1ccc2nc(N3C(=O)CNC3=S)sc2c1 | -13.6% | 0.0% | -91.6* | ? | -27.4%
CCn1c(=O)c(C(=O)CN2CCCc3ccccc32)c(N)n(Cc2ccccc2)c1=O | / | 38.8% | -88.5* | ? | /
Cc1ccccc1OCCOC(=O)c1cc(S(=O)(=O)N2CCCCC2)ccc1N1CCOCC1 | ? | ? | -38.1 | 11.2µM* | ?
COc1cc(Cl)c(C)cc1NC(=O)C1CCCN(c2ncnc3onc(-c4ccc(F)cc4)c23)C1 (configuration not stated) | -2.5% | -14.1% | -15.8 | / | -15.0%
CCc1ccc2[nH]c(=O)c(CN(CCCN3CCOCC3)C(=O)Nc3cccc(Cl)c3)cc2c1 | / | ? | -14.1 | 10µM* | ?
SMILES | VACV mCherry inh | FMDV inh | HCMV antiviral | HCV inhibitor | VACV Venus inh
Cc1ccc(C2CC(=O)C=C(NCc3ccccc3)C2)cc1 (configuration not stated) | -14.9% | -18.3% | -12.9 | -22.5% | ?
COc1cc(SC)ccc1C(=O)Nc1ccccn1 | -13.4% | -55.6% | 44.9 | ? | -21.9%
CCN(CCCNC(=O)c1cc2c(-c3cccc(OC)c3)nn(C)c2s1)Cc1ccccc1 | -1.5% | -7.2% | -1.7 | 11.2µM* | ?
CCOC(=O)CSc1nc2ccccc2c(=O)n1Cc1ccco1 | -4.9% | / | 1.9 | 12.6µM* | -15.2%
Cc1sc2ncnc(N3CCC(C(=O)NNC(=O)COc4ccccc4F)CC3)c2c1C | -11.8% | 25.1µM* | -10.1 | ? | -29.4%
CS(=O)(=O)c1ccc(NC(=O)c2cccc(S(=O)(=O)N3CCN(Cc4ccccc4)CC3)c2)cc1 | ? | ? | ? | 10µM* | -26.4%
CC(C)CC(NC(=O)OCc1ccccc1)C(=O)NCC(=O)NCC(=O)OCc1ccccc1 (configuration not stated) | / | / | -31.9 | / | /
CCOC(=O)C1=CN(CC)S(=O)(=O)NC1c1ccccc1 (configuration not stated) | -28.7% | 0.0% | -82.3* | -17.6%[8.37 µM] | -6.3%
COc1cccc(-c2cnc(C(O)c3ccc(-c4ccccc4)cc3)[nH]2)c1 (configuration not stated) | i | 1.5% | 20.1 | / | -2.2%
CCOC(=O)CSc1nc2c(sc3ccc([N+](=O)[O-])cc32)c(=O)n1Cc1ccco1 | i | -27.8% | -36.7 | 6.31µM* | -15.2%
COc1cc(NC(=O)CCn2nc(C)c(S(=O)(=O)N3CCCCC3)c2C)cc(OC)c1OC | i | -14.0% | 23.3 | / | -9.2%
O=C(CN1CCN(c2ccc(O)cc2)CC1)Nc1ccc2c(c1)OCCCO2 | / | ? | ? | 6.31µM* | /
COC(=O)c1cc(NC(=O)Cc2ccc(OC)c(OC)c2)cc(C(=O)OC)c1 | 2.1% | -2.8% | 48.8 | -22.5% | -0.9%
O=C(Nc1ccc(F)c(F)c1)C1CCCN1S(=O)(=O)c1cccc2nsnc12 (configuration not stated) | -10.2% | -21.8% | -6.2 | / | -2.5%
Cc1ccc(C(=O)N(c2ccccc2)C2CC(C)N(C(=O)c3ccco3)c3ccccc32)cc1 (configuration not stated) | ? | -9.1% | ? | 11.2µM* | ?
Cc1cccc(NC(=O)C(C)C(=O)c2ccccc2)c1 (configuration not stated) | / | -7.3% | -12.8 | 8.3% | /
CCCN(CC)c1ncnc2[nH]ncc12 | -9.4% | -9.4% | -65.2* | 0.3% | -6.5%
Cc1ccc(/C=N/Nc2nncc(-c3ccccc3)n2)o1 | -15.4% | 8.4% | -1.8 | ? | 4.4%
Oc1ccc(N2CCN(c3nc(-c4cccs4)nc4ccccc34)CC2)cc1 | -13.9% | -14.3% | ? | ? | 7.1%
CCOc1ccccc1NC(=O)COn1nnc2ccccc21 | / | 8.3% | 32.6 | 12.6µM* | -11.7%
CC1=C(C(=O)Nc2ccccc2)C(c2cccnc2)n2nc(SCc3ccccc3F)nc2N1 (configuration not stated) | -20.6% | -17.2% | 5.5 | / | -5.7%
Cc1ccccc1NC(=O)c1ccc(F)c(S(=O)(=O)N(C)C2CCCCC2)c1 | -17.2% | ? | -93.6* | / | -22.6%
